100 compounds from PubChem BioAssay AID624296 (National Center for Advancing Translational Sciences (NCATS), 2012) can be followed below.

Out of some 350,000 compounds screened, about 9,900 (2.8%) were called active. Where a call stands in place of a potency, no number is given. Another 15% or so got no clear call; they are omitted. Calls follow the shape of the dose curve; as a rule, active = well fitted activation curve with a large enough effect; inconclusive = small, poorly fitted or top-dose-only effect; inactive = no such curve, though single readings can be large or run the other way. The full list was thinned out, with actives kept by preference.
Potency is read from the fitted curve at half-maximal effect.

The assay can be described thus: A quantitative high throughput screen for small molecules that induce DNA re-replication in MCF 10a normal breast cells. Also: nearly all actives have a fitted effect of over 50% in size. The settings on record: MCF 10A DNA re-replication, Hoechst nuclear intensity, 48 h; series mostly up to 46.1 µM. The source says:
H Molecular Libraries Probe Production Network [MLPCN]
NIH Chemical Genomics Center [NCGC]
Assay Provider: Melvin DePamphilis, NICHD, NIH
Eukaryotic cells normally restrict genome duplication to once per cell division. When this process is aberrant, DNA re-replication occurs when cells reinitiate DNA replication before the first round of replication is complete. DNA re-replication induces the DNA damage response, arrests cell proliferation, and triggers apoptosis. The cell cycle components cyclin A, Cdt-1, Cdc6 and geminin are critical regulators of this process and their misregulation results in DNA re-replication in normal and cancer cells. To identify compounds that induce re-replication in normal cells, an image-based assay was used to measure DNA content of nuclei, as detected by the fluorescent DNA binding dye, Hoechst. Cell nuclei were imaged by a fluorescence scanning plate imager and compounds that induce DNA re-replication were identified by the increase of nuclei with elevated fluorescence intensity
For screening, 250 cells in 5 uL/well were dispensed into black clear 1536-well plates (Aurora) using a solenoid-based dispenser. Following transfer of 23 nL compound or DMSO vehicle by a pin tool, the plates were incubated 48 hr at 37 C and 5% CO2. After addition of 1 uL/well Hoescht stain, the plates were incubated 40 min at 37 C, 5% CO2 and total intensity of fluorescent objects (nuclei) were enumerated by an Acumen Explorer Ex3 (TTP LabTech) fluorescence scanning plate imager (405 nm excitation, 500-530 nm emission).
Keywords: NIH Roadmap, MLPCN, MLI, MLSMR, qHTS, NCGC, DNA replication, cancer
Consider `CCS(=O)(=O)c1cc([N+](=O)[O-])c(Sc2ccccc2N)s1`, for which the Potency result is “inactive”.
As to `CN(C)/C=C/C(=O)c1ccccc1F`, the Potency result was “inactive”.
Next, `O=C(c1ccc(Oc2ccc(Cl)cc2)c([N+](=O)[O-])c1)N1CCCC1`: “inactive”; `COc1ccc(NC(C)=O)cc1NC(=O)CN1CCN(c2ccccn2)CC1`: “inactive”.
For the compound `CCN(CC)c1ccc(/C=N/NC(=O)CNC(=O)c2cccnc2)cc1`, the Potency result was “inactive”.
With `O=S(=O)(c1ccc(F)cc1)N1CCN(Cc2ccccc2C(F)(F)F)CC1`, the Potency result was “inactive”.
Regarding `COc1cc(NS(=O)(=O)c2ccc(N=Cc3c(C)[nH]n(-c4ccccc4)c3=O)cc2)nc(OC)n1`, the Potency entry was “inactive”.
Take `COc1cc(O)c2c(=O)c3c(O)c(O)ccc3oc2c1OC`: the Potency entry is “inactive”.
For `O=C(O)c1ccc(S(=O)(=O)c2ccccc2)s1` the value was “inactive”.
For `COc1ccc2[nH]c3c(c2c1)CCN1C(=O)C(CC(=O)NCCc2ccccn2)C[C@H](C(=O)N2CCOCC2)[C@@]31C` (stereo not given in full), the Potency entry is “inactive”.
As for `CC[C@]1(O)CC2CN(CCc3c([nH]c4ccccc34)[C@@](C(=O)OC)(c3cc4c(cc3OC)N(C=O)[C@H]3[C@@](O)(C(=O)OC)[C@H](OC(C)=O)[C@]5(CC)C=CCN6CC[C@]43[C@@H]65)C2)C1` (stereo not given in full), the Potency was 0.651 µM (active).
For `C/C=C/c1ccc(OCC(=O)NNC(=O)CN(C)S(=O)(=O)c2ccc(C)cc2)c(OC)c1`, the Potency result is “inactive”.
As for `COc1ccc(N(C(=O)c2snc(C(N)=O)c2N)C(C(=O)NC2CCCC2)c2ccco2)cc1OC` (stereo not given), the Potency entry is “inactive”.
For `COc1ccc(S(=O)(=O)N2C[C@H]3CON(C)[C@H]3C[C@H]2c2cccc(Br)c2)cc1`, the Potency entry is “inactive”.
Regarding `COc1ccc(C(=O)OC(C)C(=O)NC2CCCC2)cc1S(=O)(=O)N1CCOCC1` (stereo not given), the Potency result was “inactive”.
On to `CN(CC(=O)O)C(=O)c1ccccc1`, for which the Potency entry was “inactive”.
As to `CC(=O)c1c(C)[nH]c(C(=O)COC(=O)c2cccs2)c1C`, the Potency entry is “inactive”.
Next, `C=CCN1C2CCCC1CC(NC(=S)Nc1cccc(OC)c1)C2` (stereo not given): “inactive”.
As for `NC1=NOC(=O)C1C1CCCCC1` (stereo not given), the Potency entry is “inactive”.
For `CCCCCOc1ccc(/C=C/C(=O)NCCc2nc3ccccc3[nH]2)cc1OC` the value was 20.6 µM (active); for `CC(=O)Nc1ccc(NC(=O)CN2CCCC(C)C2)c(Cl)c1` (stereo not given), “inactive”; for `COc1ccccc1N1CC(O)=C(c2nc3ccccc3s2)C1=N`, “inactive”.
As for `COc1cccc(OC)c1C(=O)Nc1sc2c(c1C(N)=O)CCCC2`, the Potency entry was “inactive”.
For the compound `COC(=O)c1cc(NC(=O)Cc2ccccc2[N+](=O)[O-])ccc1Cl`, the Potency entry is “inactive”.
`Cc1ccc2c(N)c(C(=O)c3ccccc3)sc2n1`: the Potency result is “inactive”.
With `COc1ccccc1N1CCN(CC(=O)Nc2ccnn2C2CCCC2)CC1`, the Potency result is “inactive”.
For `CCN([C@H](CO)C(C)C)S(=O)(=O)c1ccccc1Br`, the Potency result was “inactive”.
Turning to `Cc1c(O)c(C)c2c(c1O)C(=O)C[C@@H](c1ccccc1)O2`, the Potency entry was “inactive”.
On to `O=C(O)c1ccc(Cn2cnc3c(=S)nc[nH]c32)cc1`, for which the Potency entry was “inactive”.
With `CCN(C(=O)COC(=O)c1c(C)nn(-c2ccccc2)c1Cl)c1c(N)n(Cc2ccccc2)c(=O)[nH]c1=O`, the Potency result is “inactive”.
`CN(c1cccc(NC(=O)Nc2ccc(Cl)cc2)c1)S(C)(=O)=O`: the Potency is 13 µM (active).
Next, `O=C1c2ccccc2[C@@H]2C[C@@H](O)[C@H](Nc3ccccc3Cl)CCN12`: “inactive”; `CC(NC(=O)c1ccccc1)C(=O)OCC(=O)Nc1cccc(S(=O)(=O)N2CCCC2)c1` (stereo not given): “inactive”.
As to `COc1cc(C(=O)Nc2oc(-c3ccccc3)c(-c3ccccc3)c2C#N)cc(OC)c1OC`, the Potency entry is “inactive”.
For `Cc1oc2cc(Br)c(O)c(Br)c2c1C(=O)c1ccccc1` the value was “inactive”; for `CC(=O)c1c(C)oc2ccc(NS(=O)(=O)c3ccccc3)cc12`, “inactive”; for `OCc1nc(CO)n(Cc2ccccc2)n1`, “inactive”.
For `CCCN(CC1CC1)C(=S)NC(=O)c1ccccc1Br`, the Potency entry was “inactive”.
As to `COc1ccc(/C=N/NC(=O)Nc2ccc3nsnc3c2)c(OC)c1`, the Potency was 13 µM (active).
For `CCC(CO)Oc1cc(NC(=O)c2cccc3ccccc23)c2ncn(C(C)C)c2c1` (stereo not given), the Potency result is “inactive”.
Turning to `OCC(CO)(CO)NCc1ccc(-c2ccccc2)cc1`, the Potency entry is “inactive”.
Next, `Cc1ccccc1C(=O)Nc1ccc(N2CCCCCC2)cc1`: 18.4 µM (active); `COc1ccc(C2=NN(C(=O)CCC(=O)O)C(c3cccs3)C2)cc1OC` (stereo not given): “inactive”; `COc1ccc(/C=N/NC(=O)c2ccc3c(c2)OCCO3)c(OC)c1`: “inactive”.
On to `Cn1c(=O)c2c(SCC(=O)N3CCOCC3)nc(C3CC3)nc2n(C)c1=O`, for which the Potency result is “inactive”.
For the compound `CCOc1cc(CN2CCCC(CO)(Cc3ccc(F)cc3F)C2)ccc1OC` (stereo not given), the Potency is 3.66 µM (active).
For `O=C(CC1SC(N2CCOCC2)=NC1=O)Nc1ccccc1F` (stereo not given) the value was “inactive”; for `CCOC(=O)c1c(-c2ccccc2)oc2ccc(OCC(N)=O)cc12`, “inactive”.
For the compound `COC1=CC(=O)OC(c2ccc(OC)cc2)C1` (stereo not given), the Potency result was “inactive”.
With `CCn1nc(NC(=O)c2ccco2)c2cc3ccc(C)cc3nc21`, the Potency was 8.91 µM (active).
For the compound `CC(C)c1nnc(NC(=O)C2CCCN2S(=O)(=O)c2ccc(Cl)cc2)s1` (stereo not given), the Potency entry was “inactive”.
`Cc1cc(C(=O)OCC(=O)N2C(C)CCCC2C)c2ccccc2n1` (stereo not given): the Potency result was “inactive”.
As for `CC[C@]12c3[nH]c4ccc(Cl)cc4c3CCN1C(=O)[C@@H](CC(=O)NCCN1CCOCC1)C[C@@H]2C(=O)N1CCN(C(=O)C2CC2)CC1`, the Potency entry is “inactive”.
For the compound `COc1ccc(C(=O)NC2CCCc3c2cnn3-c2cccc(C)c2C)c(OC)n1` (stereo not given), the Potency was 18.4 µM (active).
Turning to `CCOC(=O)c1c(CN(C)C)n(-c2ccccc2)c2cc(Br)c(O)cc12`, the Potency result was “inactive”.
Turning to `CCCCSc1nc2ccccc2[nH]1`, the Potency result is “inactive”.
In the case of `CC(C)(C)S(=O)(=O)N1Cc2cc(CO)cc(CCO)c2[C@H]1CCO`, the Potency result was “inactive”.
As for `COc1cc2c(cc1OC)C1C(=O)c3cc(OS(C)(=O)=O)c(OC)cc3C1N(C)C2=O` (stereo not given), the Potency entry is “inactive”.
Take `Cc1cccc(CC2(O)C(=O)Nc3ccccc32)n1` (stereo not given): the Potency result is “inactive”.
On to `COc1ccc(N/C=C(\C2OC(=O)c3ccccc32)[N+](=O)[O-])cc1` (stereo not given), for which the Potency result is “inactive”.
For the compound `CCOc1cc(N2CCOCC2)c(OCC)cc1NC(=O)COc1cccc2cccnc12`, the Potency is 15.8 µM (active).
As to `Cn1nc(C(=O)OCC(=O)N(Cc2ccccc2)C(C)(C)C)c2ccccc2c1=O`, the Potency entry was “inactive”.
Next, `Cc1cc(C)nc(SCC(=O)c2ccc(Cl)cc2)n1`: “inactive”; `CC1CCCN(CC(O)COc2ccc3c(c2)OCO3)C1` (stereo not given): “inactive”; `Cc1ccc(-n2c(=O)c(C#N)cc3c(=O)n4ccccc4nc32)cc1C`: 10.3 µM (active).
For the compound `CC(C)OC(=O)c1ccc(NCc2cc(O)ccc2O)cc1Cl`, the Potency was 1.64 µM (active).
Regarding `O=S(=O)(NCCCCCCNS(=O)(=O)c1c(F)cccc1F)c1ccc2c(c1)OCCO2`, the Potency entry was “inactive”.
Consider `COc1cc(/C=N/NC(=O)c2cc(-c3ccccc3C)nc3ccccc23)cc(OC)c1O`, for which the Potency result was “inactive”.
As to `Cc1[nH][nH]c(=O)c1C(c1ccc(-c2ccc(Cl)cc2)o1)c1c(C)[nH][nH]c1=O`, the Potency was 20.6 µM (active).
For `CCC1(C)Cc2c(sc3nc4n(c(=O)c23)CCCS4)CO1` (stereo not given) the value was “inactive”; for `Cn1c(N)c(C(=O)COC(=O)COc2ccc(Cl)cc2)c(=O)n(C)c1=O`, “inactive”.
As for `O=C(CNC(=O)c1cc(S(=O)(=O)N2CCOCC2)ccc1N1CCCC1)Nc1ccc(F)c(F)c1`, the Potency entry was “inactive”.
Turning to `Cc1c(CCC(=O)O)c(=O)oc2cc3occ(-c4ccccc4)c3cc12`, the Potency result was “inactive”.
For `COc1cccc(NC(=O)[C@H](Cc2c[nH]c3ccccc23)NC(=O)[C@@H]2Cc3ccccc3CN2)c1` the value was 18.4 µM (active); for `Cc1ccc(S(=O)(=O)CC(=O)Nc2nnc(C)s2)cc1`, “inactive”.
`C=CCNC(=O)c1cc2nc(C3CC3)cc(C(F)F)n2n1`: the Potency result was “inactive”.
For the compound `CCN(CC)S(=O)(=O)c1ccc(CNC(=O)CN2C(=O)NC3(CCc4ccccc43)C2=O)cc1` (stereo not given), the Potency result is “inactive”.
Consider `OCC1(CO)CC2(C1)CC(CO)(CO)C2`, for which the Potency entry was “inactive”.
Turning to `CCN(CC(=O)Nc1ccc(OC)cc1)C(=O)CSCc1ccc(C)cc1`, the Potency entry was “inactive”.
For `Cc1ccc(CC(=O)Nc2ccc(S(=O)(=O)N3CCOCC3)cc2)cc1C`, the Potency result is “inactive”.
For `CCCC(=O)NC(=S)Nc1ccc(CN2CCOCC2)cc1` the value was 0.651 µM (active); for `CN(CCc1ccccc1)C(=O)c1cccc(NC(=O)Cc2cccc(NC(=O)C3CCCN(C(=O)CCc4ccccc4)C3)c2)c1` (stereo not given), “inactive”; for `CCc1ccc(C(=O)OCC(=O)Nc2cccc(S(=O)(=O)NC3=NCCCCC3)c2)cc1`, “inactive”.
For `CCCN(CC(=O)Nc1ccccc1C)C(=O)c1ccc(OCC(=O)N2CCOCC2)c(OCC)c1` the value was “inactive”; for `O=C(NCc1ccccc1)C1=C[C@@H](C2CCCCC2)C[C@@H](OCc2ccc(CO)cc2)O1`, 18.4 µM (active); for `COc1ccc(Cl)cc1NC(=O)CN1CCN(C(=O)N2CCOCC2)CC1`, “inactive”.
In the case of `COc1ccc(NC(=O)[C@H](NC(=O)[C@@H]2Cc3ccccc3CN2)c2ccccc2)cc1`, the Potency entry is “inactive”.
In the case of `Cc1ccc(-c2csc(C(C#N)=C(O)CN3CCN(C(=O)c4ccco4)CC3)n2)cc1`, the Potency entry was “inactive”.
For the compound `Cc1cccc(C)c1NC(=O)C(Cl)C(=O)c1ccccc1` (stereo not given), the Potency is 18.4 µM (active).
Turning to `Cc1ccc(S(=O)(=O)N(C)C)cc1NC(=O)CN1c2cccc3cccc(c23)S1(=O)=O`, the Potency result was “inactive”.
For `O=C(CN1CCc2ccccc2C1)Nc1cccc(S(=O)(=O)N2CCOCC2)c1` the value was “inactive”.
In the case of `CC(=O)c1c(N2CCOCC2)nc(=S)n(-c2cc(C)ccc2C)c1C`, the Potency is 1.3 µM (active).
As to `CN(CC(=O)Nc1ccc(Cl)c(C(F)(F)F)c1)C(=O)CCC(=O)c1ccccc1`, the Potency result is “inactive”.
As to `O=C(Nc1ccnc(-c2ccncc2)n1)c1cccs1`, the Potency is 0.259 µM (active).
Turning to `Cc1ccc(COC(=O)CN2C(=O)NC3(CCCC3)C2=O)cc1`, the Potency result is “inactive”.
With `O=C(CC1Nc2ccccc2NC1=O)Nc1ccccc1` (stereo not given), the Potency is 6.51 µM (active).
Consider `CSc1nnc(NC(=O)c2nc(S(=O)(=O)Cc3ccc(C)cc3)ncc2Cl)s1`, for which the Potency is 1.16 µM (active).
Consider `CCC(=O)N1CCc2cc(S(=O)(=O)NC(C(=O)N3CCc4ccccc4C3)C(C)C)ccc21` (stereo not given), for which the Potency result is “inactive”.
Consider `CC(C)(C)Nc1c(-c2cccs2)nc2ccccn12`, for which the Potency entry is “inactive”.
Take `COc1ccc(Cn2cc(CN3CCS(=O)(=O)N(Cc4ccc(-c5cccc(Cl)c5)cc4)C(C)C3=O)nn2)cc1` (stereo not given): the Potency entry is “inactive”.
